The record followed here is PubChem BioAssay (Tox21).

A short description of test [1]: qHTS assay to identify small molecule that activate the aryl hydrocarbon receptor (AhR) signaling pathway - cell viability counter screen (AID 743086). Also: nearly all actives have a fitted effect of over 45% in size. The procedure, abridged: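 HepG2-AhR-luc (HG2L7.5c1) cells, 4000/well, were preincubated 5 h at 37C, exposed to compound in qHTS format for 24 hr at 37C, then given CellTiter-Fluor for 30 min; viability was read as fluorescence in the reporter wells.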
In general terms: In qHTS, concentration-response curves come from the screen itself.

For test [2], the target named is Peroxisome proliferator-activated receptor gamma (Homo sapiens) (UniProt P37231). The experiment in a line: qHTS assay to identify small molecule agonists of the peroxisome proliferator-activated receptor gamma (PPARg) signaling pathway (AID 743094; active = well fitted activation curve with a large enough effect in the signal ratio in the repeat runs, not every such curve was filed as active; the % refers to the signal ratio). The essentials: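 Compounds dissolved in DMSO were added to PPARg UAS-bla HEK293H cells for 17 h at 37C, and reporter expression was quantified by fluorescence intensity after 1 h with LiveBLAzer B/G FRET substrate.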
Sequence of Peroxisome proliferator-activated receptor gamma (Homo sapiens) (P37231 whole entry, looked up): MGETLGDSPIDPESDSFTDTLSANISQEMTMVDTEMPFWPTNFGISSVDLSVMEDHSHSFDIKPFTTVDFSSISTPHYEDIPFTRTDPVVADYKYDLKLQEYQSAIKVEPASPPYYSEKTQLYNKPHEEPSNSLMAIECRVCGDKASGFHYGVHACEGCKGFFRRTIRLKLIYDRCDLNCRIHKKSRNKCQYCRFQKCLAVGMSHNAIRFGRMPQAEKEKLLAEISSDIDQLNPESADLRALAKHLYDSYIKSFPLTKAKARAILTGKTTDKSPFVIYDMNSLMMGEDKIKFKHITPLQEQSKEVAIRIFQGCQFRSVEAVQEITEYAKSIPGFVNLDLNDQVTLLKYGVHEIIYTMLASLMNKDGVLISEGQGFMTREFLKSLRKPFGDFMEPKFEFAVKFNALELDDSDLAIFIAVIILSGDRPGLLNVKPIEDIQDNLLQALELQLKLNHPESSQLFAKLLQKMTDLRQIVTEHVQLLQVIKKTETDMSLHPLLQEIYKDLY

Test [3] in a line: qHTS assay to identify small molecule antagonists of the peroxisome proliferator-activated receptor gamma (PPARg) signaling pathway - cell viability counter screen (AID 743194). Also: nearly all actives have a fitted effect of over 55% in size. As to conditions: Potency: co-treated with 50 nM rosiglitazone unless noted. The procedure, abridged: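 PPARg-UAS-bla HEK293H cells were plated, rested 5 h at 37 C, then treated with compounds plus rosiglitazone (50 nM final) for 17 h at 37 C; viability was then read by CellTiter-Glo luminescence after 30 min at room temperature.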

Test [4] is described as follows: qHTS assay for small molecule agonists of the antioxidant response element (ARE) signaling pathway (AID 743202; active = well fitted activation curve with a large enough effect in the signal ratio in the repeat runs, not every such curve was filed as active; the % refers to the signal ratio). The procedure, abridged:
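Read-out: LiveBLAzer B/G FRET substrate fluorescence after 2 h at room temperature, following 16 h compound treatment at 37 C of HepG2 cells carrying an ARE-driven beta-lactamase reporter.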

Test [5] in a line: qHTS assay for small molecule agonists of the antioxidant response element (ARE) signaling pathway - cell viability counter screen (AID 743203; calls by dose curve; also: nearly all actives have a fitted effect of over 55% in size). The procedure, abridged: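 Following 16 hrs of compound treatment at 37C, HepG2 cells with an ARE-controlled beta-lactamase gene were lysed with CellTiter-Glo. Luminescence was read after 30 min at room temperature.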
A short description of test [6]: qHTS assay to identify small molecule agonists of the peroxisome proliferator-activated receptor delta (PPARd) signaling pathway - cell viability counter screen (AID 743211). Also: nearly all actives have a fitted effect of over 55% in size. The procedure, abridged:
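PPARd-bla HEK293H cells (UAS-beta-lactamase reporter) were treated with compounds for 17 h at 37 C. Viability was then read in the same wells by CellTiter-Glo luminescence after 30 min at room temperature.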

Test [7] is described as follows: qHTS assay for small molecule activators of the heat shock response signaling pathway - cell viability counter screen (AID 743209). Also: nearly all actives have a fitted effect of over 50% in size. The essentials:
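Readout: CellTiter-Glo luminescence, 30 min at room temperature. System: HSE-bla HeLa cells, 1500/well, plated overnight. Treatment: compounds in DMSO, 5 h at 37 C.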

Test [8] can be described thus: qHTS assay for small molecule activators of the heat shock response signaling pathway (AID 743210; active = well fitted activation curve with a large enough effect in the signal ratio in the repeat runs, with a control signal flat, not every such curve was filed as active; the % refers to the signal ratio; as to activation: series mostly up to about 63 µM). The procedure, abridged:
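HSE-bla HeLa cells (beta-lactamase reporter under heat shock response elements) were exposed to compounds for 5 h at 37 C, then loaded with LiveBLAzer B/G FRET substrate for 2.5 h at room temperature before fluorescence reading.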

Test [9] has as its target Peroxisome proliferator-activated receptor gamma (Homo sapiens) (UniProt P37231). The test can be described thus: qHTS assay to identify small molecule antagonists of the peroxisome proliferator-activated receptor gamma (PPARg) signaling pathway (AID 743191; calls by dose curve; also: nearly all actives have a fitted effect of over 30% in size). The essentials: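 GeneBLAzer PPARg UAS-bla HEK293H cells carrying a UAS-driven beta-lactamase reporter were plated at 3000 cells/well, preincubated 5 h at 37C, then given compound for 17 h at 37C; LiveBLAzer B/G FRET substrate was read after 1 h at room temperature.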

Each structure is given as a SMILES string. Several values for one entry are separate records, joined by “and”; a condition that tells them apart may be missing. Equal values may be shown once. Results filed as inconclusive are left out. The source holds several records for some structures; these can differ, active in one and inactive in another. Activity calls are given as the source filed them. Unless noted, calls follow the shape of the dose curve; as a rule, active = well fitted curve in the direction sought with a large enough effect in the repeat runs; inconclusive = weak or mixed curves; inactive = no such curve, though single readings can be large; an effect the other way counts as inactive or inconclusive.
Potency is read from the fitted curve at half-maximal effect.

For the compound `Nc1ccccc1C(=O)Oc1ccc2ccccc2c1`, the Potency entry in test [1], in [2], in test [3], in test [5] and in test [6] was “inactive” each time. The Potency in [4] is 21.7 µM (active).

Take `COc1ccc(/C(=C/C(=O)N2CCOCC2)c2ccc(Cl)cc2)cc1OC`: the Potency result in [1], in test [2], in [3], in test [7], in [8] and in test [6] was “inactive” in each case.

As for `CCOC(=O)OC1=C(c2cc(C)ccc2C)C(=O)NC12CCC(OC)CC2` (configuration not stated), the Potency entry in test [1], in test [2], in test [4], in test [7], in test [8] and in [6] was “inactive” throughout.

As to `CCCN(CCC)c1c([N+](=O)[O-])cc(S(N)(=O)=O)cc1[N+](=O)[O-]`, the Potency in [1] is 44.4 µM (active); in [9] it was 37 µM (active); in [3] it was 58.6 µM (active); in [5], 29.1 µM (active); in [6], 20.8 µM (active).

Turning to `CC(=O)C(Cl)(Cl)Cl`, the values for the Potency in test [1] and in test [5] were 23.5 µM (active) and 0.743 µM (active), respectively. The Potency result in [2] and in [7] was “inactive” each time.

For the compound `c1ccc(Nc2ccc3ccccc3c2)cc1`, the Potency result in test [1], in test [2], in [3], in test [5], in [8] and in test [6] was “inactive” each time. For the same compound, in test [7], the Potency entry was “inactive and 54.9 µM (active)”.

Turning to `Cc1c(Cl)c(=O)oc2cc(OP(=O)(OCCCl)OCCCl)ccc12`, the Potency entry in test [1], in test [2], in [9], in [3], in [4] and in test [5] was “inactive” each time. Besides, the Potency entry in test [7], in test [8] and in test [6] was “inactive” throughout.

`O=C(CCl)Nc1ccccc1`: the Potency in test [1] was 61.1 µM (active); in [3], 15.5 µM (active); in test [4], 4.33 µM (active); in test [7], 43.6 µM (active); in test [6] it was 49 µM (active).

As to `CC(C)N1C(=O)N(c2ccccc2)CSC1=NC(C)(C)C`, the Potency result in [1] was “inactive”.

Take `CCCCCCCCCCCCCN1CC(C)OC(C)C1` (configuration not stated): the Potency result in test [1], in test [2], in test [3], in [5], in test [7] and in [8] was “inactive” throughout.

For the compound `Fc1ccc(Oc2ccnc3cc(Cl)cc(Cl)c23)cc1`, the Potency result in test [1] and in [9] was “inactive” in each case. The Potency in [2] is 43.6 µM (active); in test [4], 12.2 µM (active).

`CC(=O)/C=C/c1ccc2c(c1)OCO2`: the Potency result in test [1], in test [2] and in test [3] was “inactive” in each case. In addition, the Potency in [9] is 12.4 µM (active).

With `BrCBr`, the Potency result in test [1], in test [2], in [3], in test [4], in [5] and in [7] was “inactive” throughout. The Potency entry in [8] and in test [6] was “inactive” throughout.

Consider `CC1(C)C(/C=C(\Cl)C(F)(F)F)C1C(=O)OC(C#N)c1cccc(Oc2ccccc2)c1` (configuration not stated), for which the Potency entry in test [1], in test [3], in test [4], in test [7] and in test [6] was “inactive” each time.

Turning to `O=CC(Br)(Br)Br`, the Potency in [1] is 48.4 µM (active); in test [3], 6.14 µM (active); in test [4], 1.72 µM (active); in test [7], 6.14 µM (active); in test [6], 17.3 µM (active).

Consider `Cc1ccc(OP(=O)(Oc2ccccc2)Oc2ccccc2)cc1`, for which the Potency result in test [1], in [2], in test [3], in [5], in [7] and in [8] was “inactive” in each case. Further, the Potency result in test [6] is “inactive”.

In the case of `Clc1ccc(C(Cl)(Cl)Cl)c(Cl)c1`, the Potency result in [1], in test [2], in [9], in [3], in test [5] and in [7] was “inactive” throughout. Also, the Potency result in test [8] and in test [6] was “inactive” throughout.

Take `CC1(C)[C@H](C(=O)O[C@H](C#N)c2cccc(Oc3ccccc3)c2)[C@@H]1/C=C(\Cl)C(F)(F)F`: the Potency result in test [1], in test [9], in test [3], in test [4], in test [5] and in test [7] was “inactive” throughout.

For `Clc1ccc(CO/N=C(\Cn2ccnc2)c2ccc(Cl)cc2Cl)c(Cl)c1`, the Potency result in test [1], in test [2] and in [6] was “inactive” each time. Also, the Potency in test [7] was 23.7 µM (active).

As to `Nc1ccc(Cc2ccc(N)c(Cl)c2)cc1Cl`, the Potency entry in test [1] and in test [2] was “inactive” in each case.

In the case of `BrC(Br)C(Br)(Br)Br`, the Potency result in test [1], in test [2] and in test [7] was “inactive” throughout. In addition, the Potency in test [5] was 54.8 µM (active); in test [6], 49.3 µM (active).

For the compound `CC(=O)Nc1ccc2c(c1)Cc1ccccc1-2`, the Potency result in test [1], in test [2], in test [9], in test [3], in [7] and in test [8] was “inactive” in each case. Moreover, in [6], the Potency entry was “inactive”. Moreover, the Potency in test [4] was 27.7 µM (active).

Take `CN(C)CCc1c[nH]c2ccc(O)cc12`: the Potency result in [1], in test [2], in test [9], in [3], in test [5] and in [7] was “inactive” each time. In addition, in test [8], the Potency is 59.7 µM (active).

Consider `CC(=O)O[C@H]1CC[C@@]2(C)C(=CC[C@@H]3[C@@H]2CC[C@]2(C)C(=O)CC[C@@H]32)C1`, for which the Potency entry in test [1], in test [2], in [3] and in [5] was “inactive” in each case. Also, in test [4], the Potency is 48.6 µM (active).

`CN(C)C(=S)[S-].CN(C)C(=S)[S-].[Cu+2]`: the Potency was 8.36 µM (active) in test [1]; 2.12 µM (active) in [3]; 1.49 µM (active) in test [4]; 3.33 µM (active) in [5]; 0.946 µM (active) in test [6].

As for `Oc1ccc(C(=C(Cl)Cl)c2ccc(O)cc2)cc1`, the Potency result in test [1] and in test [7] was “inactive” in each case. Also, the Potency in [9] is 17.3 µM (active); in test [4], 24.3 µM (active).

Take `O=C(NC(=O)c1c(F)cccc1F)Nc1cc(Cl)c(OC(F)(F)C(F)F)c(Cl)c1`: the Potency entry in [1], in test [9], in test [3], in test [5], in test [7] and in [8] was “inactive” each time. Besides, in test [6], the Potency entry was “inactive”.

With `c1ccc2c(c1)[nH]c1cnccc12`, the Potency entry in [1], in test [2], in test [9], in test [3], in test [5] and in test [7] was “inactive” each time. Further, the Potency entry in test [6] is “inactive”.

Regarding `O=S(=O)(c1ccc(Cl)cc1)c1ccc(Cl)cc1`, the Potency result in test [1], in test [2] and in test [7] was “inactive” each time.

As to `CC(c1ccc(O)cc1)c1ccc(O)cc1`, the Potency entry in test [1], in [2], in test [3], in test [7], in [8] and in test [6] was “inactive” in each case. The Potency is 36.5 µM (active) in [9] and 25.6 µM (active) in test [4].
